From PubChem BioAssay (EPA / NIEHS) come the findings set out here.

Active and inactive are the calls of the source. Rule for the calls: active = hit-call score of the fitted dose curve at least 0.9, where 1 is the maximum; inactive = score below 0.9.

Sequence of Hepatocyte nuclear factor 3-beta (Homo sapiens) (Q9Y261 whole entry, looked up): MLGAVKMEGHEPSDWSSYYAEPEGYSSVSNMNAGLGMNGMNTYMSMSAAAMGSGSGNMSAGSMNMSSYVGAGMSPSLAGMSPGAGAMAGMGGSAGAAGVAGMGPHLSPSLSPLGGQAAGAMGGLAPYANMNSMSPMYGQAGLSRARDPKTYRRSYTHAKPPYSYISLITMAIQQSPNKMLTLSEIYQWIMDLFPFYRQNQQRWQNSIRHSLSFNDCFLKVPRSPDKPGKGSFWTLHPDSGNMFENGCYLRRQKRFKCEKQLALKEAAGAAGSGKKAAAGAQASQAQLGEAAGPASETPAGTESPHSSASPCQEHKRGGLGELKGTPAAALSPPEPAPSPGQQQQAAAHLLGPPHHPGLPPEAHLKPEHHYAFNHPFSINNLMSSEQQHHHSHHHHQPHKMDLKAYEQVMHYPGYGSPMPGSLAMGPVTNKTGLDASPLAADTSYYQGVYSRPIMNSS

Test system in one assay: not listed separately
Description: ATG_Ets_CIS: Attagene CIS-FACTORIAL HepG2 Assay for human Erythroblast Transformation Specific (ETS) (AID 2282941). The settings on record: HepG2 ETS cis-reporter transcription, actives raise or lower the signal. Summed up: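 HepG2 cells transiently transfected with cis-promoter reporter transcription units were dosed for 24 h; reporter mRNA was measured by RT-PCR, 6-FAM primer extension, HpaI digestion and capillary electrophoresis, with bidirectional fitting against DMSO baseline.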
Regarding `O=C1O[C@H]([C@H](O)CO)C(O)=C1O`, the molecule was classed as inactive.

For `C/C=C/c1ccc(OC)cc1`, the result was inactive.

Consider `CCCCCCCCCC[N+](C)(C)[O-]`, for which the outcome was inactive.

As to `O=Cc1ccccc1C=O`, the call was inactive.

Regarding `CC(=O)CC(c1ccccc1)c1c(O)c2ccccc2oc1=O` (stereo not drawn), the result was inactive.

For the molecule `Cc1occc(=O)c1O`, the result was inactive.

`CC(=O)O`: the call was inactive.

Turning to `NC1CCCCC1`, the molecule was classed as inactive.

Turning to `CCCCCCCC(=O)OC`, the outcome was inactive.

`CCCCCCCCCCCCCCOS(=O)(=O)O`: the result was inactive.

Regarding `CCc1cc(C2=C(C(=O)O)N(c3ccccc3C(F)(F)F)S(=O)(=O)c3ccccc32)cc2c1OCO2`, the outcome was inactive.

For `CC(C)NCC(O)c1ccc(O)c(O)c1` (stereo not drawn), the outcome was inactive.

On to `CC(N)=O`, for which the result was inactive.

On to `CCCC[C@H]1CN(CC2CCOCC2)C(=O)OC12CCN(C1(C)CCN(C(=O)c3c(C)ncnc3C)CC1)CC2`, for which the result was inactive.

Turning to `Cc1ccc(-c2cc(C(F)(F)F)nn2-c2ccc(S(N)(=O)=O)cc2)cc1`, the molecule was called inactive.

As for `N[C@@H](Cc1c[nH]c2ccccc12)C(=O)O`, the outcome was inactive.

Consider `Oc1ccc(O)cc1`, for which the call was inactive.

Take `CC1(C)C(=O)NC(=O)N1CO`: the molecule was classed as inactive.

Turning to `Nc1nc(=S)c2[nH]cnc2[nH]1`, the molecule was classed as inactive.

As for `C/C=C/C=C/C(=O)O`, the call was inactive.

As for `CS(=O)(=O)c1ccc([C@@H](C[C@H]2CCC(=O)C2)C(=O)Nc2cnccn2)cc1Cl`, the result was inactive.

In the case of `CCN(CC)CCOc1ccc(C(=C(Cl)c2ccccc2)c2ccccc2)cc1`, the result was inactive.

Consider `CC(=O)O[C@]1(C(C)=O)CC[C@H]2[C@@H]3C=C(Cl)C4=CC(=O)[C@@H]5C[C@@H]5[C@]4(C)[C@H]3CC[C@@]21C`, for which the outcome was inactive.

Take `O=C1OC(c2ccc(O)cc2)(c2ccc(O)cc2)c2ccccc21`: the outcome was inactive.

Turning to `C#CC(O)C(CC)CCCC` (stereo not drawn), the call was inactive.

With `CO[C@@H]1COCC[C@@H]1N[C@@H]1CC[C@@](C(=O)N2CCc3ncc(C(F)(F)F)cc3C2)(C(C)C)C1`, the molecule was classed as inactive.

Turning to `CCCCCCCCCCCCCCCCO`, the molecule was called inactive.

Turning to `CC(C)(O)c1ccc(CNC(=O)c2cccnc2Oc2ccc(F)cc2)cc1`, the call was inactive.

On to `CCC(C)N(C)C(=O)c1cc2ccccc2c(-c2ccccc2Cl)n1` (stereo not drawn), for which the molecule was called inactive.

Another assay concerns the target Hepatocyte nuclear factor 3-beta (Homo sapiens) (UniProt Q9Y261). Description: ATG_FoxA2_CIS: Attagene CIS-FACTORIAL HepG2 Assay for human Forkhead box A2 (FOXA2) (AID 2282942). The settings on record: HepG2 cis-reporter transcription factor activity, 24 h; actives raise or lower the signal. Summed up:
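Cells: HepG2, transient multiplex reporter transfection. Exposure 24 h. Detection: reporter-specific RT-PCR, fluorescent labelling, restriction digest, capillary electrophoresis. Analysis: bidirectional curve fit, DMSO as negative control.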
`O=C1O[C@H]([C@H](O)CO)C(O)=C1O`: the result was inactive.

As for `C/C=C/c1ccc(OC)cc1`, the outcome was inactive.

Take `CCCCCCCCCC[N+](C)(C)[O-]`: the molecule was classed as inactive.

Regarding `O=Cc1ccccc1C=O`, the outcome was inactive.

For the molecule `CC(=O)CC(c1ccccc1)c1c(O)c2ccccc2oc1=O` (stereo not drawn), the call was inactive.

Take `Cc1occc(=O)c1O`: the call was inactive.

Consider `CC(=O)O`, for which the molecule was called inactive.

Regarding `NC1CCCCC1`, the molecule was called inactive.

Turning to `CCCCCCCC(=O)OC`, the call was inactive.

In the case of `CCCCCCCCCCCCCCOS(=O)(=O)O`, the call was inactive.

Take `CCc1cc(C2=C(C(=O)O)N(c3ccccc3C(F)(F)F)S(=O)(=O)c3ccccc32)cc2c1OCO2`: the molecule was classed as inactive.

With `CC(C)NCC(O)c1ccc(O)c(O)c1` (stereo not drawn), the molecule was called inactive.

In the case of `CC(N)=O`, the outcome was inactive.

Regarding `CCCC[C@H]1CN(CC2CCOCC2)C(=O)OC12CCN(C1(C)CCN(C(=O)c3c(C)ncnc3C)CC1)CC2`, the call was inactive.

With `Cc1ccc(-c2cc(C(F)(F)F)nn2-c2ccc(S(N)(=O)=O)cc2)cc1`, the outcome was inactive.

For the molecule `N[C@@H](Cc1c[nH]c2ccccc12)C(=O)O`, the call was inactive.

For `Oc1ccc(O)cc1`, the molecule was classed as inactive.

Consider `CC1(C)C(=O)NC(=O)N1CO`, for which the outcome was inactive.

Turning to `Nc1nc(=S)c2[nH]cnc2[nH]1`, the call was inactive.

`C/C=C/C=C/C(=O)O`: the outcome was inactive.

As to `CS(=O)(=O)c1ccc([C@@H](C[C@H]2CCC(=O)C2)C(=O)Nc2cnccn2)cc1Cl`, the outcome was inactive.

As for `CCN(CC)CCOc1ccc(C(=C(Cl)c2ccccc2)c2ccccc2)cc1`, the molecule was classed as inactive.

For `CC(=O)O[C@]1(C(C)=O)CC[C@H]2[C@@H]3C=C(Cl)C4=CC(=O)[C@@H]5C[C@@H]5[C@]4(C)[C@H]3CC[C@@]21C`, the molecule was classed as inactive.

For the molecule `O=C1OC(c2ccc(O)cc2)(c2ccc(O)cc2)c2ccccc21`, the AC50 (as a rule, the concentration at which the activity in the assay is half-maximal) was 177 µM (active).

With `C#CC(O)C(CC)CCCC` (stereo not drawn), the call was inactive.

Regarding `CO[C@@H]1COCC[C@@H]1N[C@@H]1CC[C@@](C(=O)N2CCc3ncc(C(F)(F)F)cc3C2)(C(C)C)C1`, the molecule was classed as inactive.

Turning to `CCCCCCCCCCCCCCCCO`, the call was inactive.

As for `CC(C)(O)c1ccc(CNC(=O)c2cccnc2Oc2ccc(F)cc2)cc1`, the molecule was classed as inactive.

In the case of `CCC(C)N(C)C(=O)c1cc2ccccc2c(-c2ccccc2Cl)n1` (stereo not drawn), the molecule was classed as inactive.
